Results published in PubChem BioAssay AID463173 (ICCB-Longwood Screening Facility, Harvard Medical School, 2010).
Out of some 52,000 compounds screened, about 1,700 (3.3%) were called active. What follows is part of a selection rich in actives, with near analogues and random picks from the rest. Unmarked numbers belong to inactive results. No stated cut-off is given here; in the data, active means survival mostly below about 52% (no sharp cut-off); inactive means mostly above about 56%.

The compounds below were run on Wild type (assay: S. aureus survival, RN4220 and DeltatarO strains – OD600, teichoic acid synthesis inhibitors, primary screen (AID 463173)). Conditions: S. aureus RN4220 wild type/DeltatarO growth, OD600, 18 h, stronger effect = lower value, screened at 18.75 µg/mL (by protocol).
`O=C(c1cccn1-c1nnc(N2CCCCC2)s1)N1CCN(c2ccc(Cl)cc2)CC1` showed a survival of 73%.
`CCCCN(C)CCCNC(=O)C1CCN(S(=O)(=O)CCC)CC1` showed a survival of 77%.
`O=C(Nc1ccc(C(=O)OCc2cc(=O)n3c4c(sc3n2)CCCC4)cc1)c1cccc(F)c1` gave a survival of 81%.
`CCCC(=O)Nc1ccc(NC(=O)c2sc3ccccc3c2Cl)cc1` showed a survival of 128%.
`COc1cc(Cl)c(C)cc1NC(=O)CNC(=O)Cn1ccc2ccccc2c1=O` showed a survival of 65%.
`COc1ccc(C2=C(C)C(=O)N(Cc3ccc(C(=O)NCc4ccc(C)cc4)cc3)S2(=O)=O)cc1` gave a survival of 89%.
With `COc1ccccc1OCc1ccc(C(=O)NCc2ccncc2)o1` the survival was 116%.
`CSc1nc2ccc(S(=O)(=O)N3CCCCC3)cc2s1` showed a survival of 105%.
`CCCn1cnc2cc(NCc3ccccc3OCC)ccc21` was tested, and the survival was 61%.
In the case of `COc1ccc(C(=O)/C=C/c2cn(CC(O)CN(CC(C)C)CC(C)C)c3ccccc23)cc1` (configuration not stated), the survival is reported as 44%.
For `CCOC(=O)c1cnc2ccc(Cl)cc2c1Nc1ccc(N2CCOCC2)cc1`, the survival was 0% (active).
In the case of `COc1ccc(C)cc1NC(=O)c1cc2c(s1)-c1ccccc1SC2`, the survival is reported as 46%.
With `Cc1ccc(N2CCN(S(=O)(=O)c3nnc(NC(=O)c4ccc(C(C)C)cc4)s3)CC2)cc1` the survival was 82%.
Compound `Cc1ccc(-c2nc3cccc(C)n3c2Nc2ccc3c(c2)OCO3)o1` has a survival of 22%.
With `COc1ccc(OC)c(CNCc2c(C(=O)O)n(Cc3cccc(F)c3)c3cc(OC)ccc23)c1` the survival was -3% (active).
Work on `O=C(Nc1nnc(S(=O)(=O)N2CCCCCC2)s1)c1ccccc1` yielded a survival of 48%.
Compound `COCCNC(=O)c1ccc2c(=O)n(CCc3ccccc3)c(SCC(=O)CC(=O)OC)nc2c1` has a survival of 78%.
`CCOC(=O)CCc1c(C)nc2c(-c3ccccc3)c(C)[nH]n2c1=O` showed a survival of 74%.
For `CCOc1ccc(CNC(=O)c2ccc3c(c2)nc2n3CCOC2)cc1OC`, the survival was 1% (active).
`COc1ccc(NC(=O)CN2C(=O)c3cccnc3Sc3ccccc32)cc1OC` gave a survival of 81%.
`COc1cc2nc(C3CCC3)n(NC(=O)c3ccccc3C)c(=O)c2cc1OC` showed a survival of 115%.
`COc1ccc2c(c1)-c1nc(NC(=O)c3cc(Cl)ccc3OC)sc1CC2` gave a survival of 74%.
Work on `O=C(CNS(=O)(=O)c1ccc(Cl)cc1)NC1CCCC1` yielded a survival of 103%.
In the case of `COc1cccc(Cn2c(SCC(=O)N(C)c3ccccc3)nc3ccccc32)c1`, the survival is reported as -6% (active).
In the case of `Cc1ccc(-c2ccc(=O)n(CC(=O)NCCc3ccccc3)n2)cc1`, the survival is reported as 65%.
`CN(Cc1ccccc1)S(=O)(=O)c1nnc(NC(=O)c2cccc(Cl)c2)s1` was tested, and the survival was -1% (active).
In the case of `CNC(=O)C1CCC(Cn2c(=O)[nH]c3ccsc3c2=O)CC1` (configuration not stated), the survival is reported as 80%.
`CCC1CCc2nc3sc(C(=O)Nc4ccc(F)cc4F)c(N)c3cc2C1` (configuration not stated) gave a survival of 92%.
Work on `COc1cccc(C(=O)Nc2ccccc2-c2nnc(-c3ccc(C(C)(C)C)cc3)o2)c1` yielded a survival of 71%.
`COCCn1c(SCC(=O)c2ccccc2)nc2cc(C(=O)NC3CCCC3)ccc2c1=O` showed a survival of 76%.
`CCN(C(=O)Cn1nc(Cc2cccnc2)c2ccccc2c1=O)c1cc(C)ccc1C` showed a survival of 83%.
With `COc1ccc(S(=O)(=O)n2nc(C)c(S(=O)(=O)N3CCCCCC3)c2C)cc1OC` the survival was 1% (active).
`CC1=CC(C)(C)N(C(=O)Cc2ccccc2)c2ccccc21` was tested, and the survival was 126%.
In the case of `CCCCN(CC)CCNC(=O)c1cc2c(-c3ccc(Cl)cc3)nn(C)c2s1`, the survival is reported as 5% (active).
Work on `O=C(Nc1cccc(F)c1)c1cnc2sc(N3CCCC3)nn2c1=O` yielded a survival of 74%.
In the case of `COc1ccc(-c2noc(CN(C(C)C)S(=O)(=O)c3ccc(Br)cc3)n2)cc1`, the survival is reported as 81%.
With `COc1ccccc1N1CCN(C(=O)CCn2cnc3onc(-c4ccc(F)cc4)c3c2=O)CC1` the survival was 87%.
With `Cc1ccc(CNC(=O)CCCN2C(=O)CCn3nc(-c4cn(C)c5ccccc45)cc32)cc1` the survival was 76%.
`COc1cccc(C(=O)N2c3ccc(C)cc3C(C)(c3ccccc3)CC2(C)C)c1` (configuration not stated) was tested, and the survival was -2% (active).
Compound `CC1CCN(c2nc3ccccc3nc2C(F)(F)F)CC1` has a survival of 78%.
For `CC(=O)N1CCC2(CC1)OC(=O)C(C)=C2C(=O)NCc1ccccc1Cl`, the survival was 70%.
`O=C(Nc1ccccc1)c1cn(-c2ccccc2)nc1-c1ccccc1` gave a survival of 86%.
`Cc1ccc(NC(=O)C2C3C=CC4(O3)C2C(=O)N(c2ccccc2F)C4C(=O)NC2CCCC2)cc1` (configuration not stated) was tested, and the survival was 84%.
For `COc1cc(Cl)c(C)cc1NC(=O)c1cc2ccc3cccnc3c2[nH]1`, the survival was 73%.
In the case of `CCOCCc1nn2c(=O)cc(COC(=O)C(CC)c3ccccc3)nc2s1` (configuration not stated), the survival is reported as 14% (active).
`COC(=O)C(NC(=O)CCc1c(C)nc2cc(-c3cccc(F)c3)nn2c1C)C(C)C` (configuration not stated) gave a survival of 80%.
Compound `O=C(CN1CCCN(Cc2ccc(F)cc2)S1(=O)=O)NCc1ccccc1Cl` has a survival of 78%.
In the case of `CCc1nnc(NC(=O)c2nc(S(=O)(=O)Cc3ccc(C)cc3)ncc2Cl)s1`, the survival is reported as 57%.
For `CCOc1cccc2sc(NC(=O)c3ccc(S(=O)(=O)N4CCCCC4C)cc3)nc12` (configuration not stated), the survival was 10% (active).
`COc1ccccc1OCCCn1c(C2CC(=O)N(c3ccc(F)cc3)C2)nc2ccccc21` (configuration not stated) was tested, and the survival was 101%.
In the case of `Cc1ccccc1OCCCn1c(CCNC(=O)C2CCCCC2)nc2ccccc21`, the survival is reported as 65%.
`Fc1ccc(-n2nc(-c3ccccc3)c3cnc4ccccc4c32)cc1Cl` was tested, and the survival was 138%.
For `CCCSc1ncnc2c1c(-c1ccccc1)cn2-c1ccccc1OC`, the survival was 1% (active).
`Cc1ccc(N2CCN(c3nc4ccc(C(=O)c5ccccc5)cc4n4cnnc34)CC2)c(C)c1` showed a survival of 72%.
In the case of `COc1ccc(-c2nc3cc(C(C)C)ccc3o2)cc1NC(=O)COc1ccc(C)cc1C`, the survival is reported as 59%.
With `COCCN1C(=O)c2[nH]nc(-c3ccccc3O)c2C1c1ccc(OCc2ccccc2)c(OC)c1` (configuration not stated) the survival was 43%.
Compound `Cc1ccc(OC(=O)c2snnc2C)cc1C` has a survival of 117%.
